Rows were chosen to be rich in hits. Some 2.3% of all compounds tested hit in one or more screens of this group.
PP1 inh: PP1-alpha (human) inhibition in PP5 counter-screen; AID 2235; actives 0.9% (n = 320,000); purified PP1alpha, OMFP fluorescence; P62136; inhibition, % at 6.7 µM;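 active means inhibition above the mean inhibition of all tested compounds plus 3 SD, computed separately for each screening campaign, cut at about 15% in these data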
MsrA inh: bovine MsrA inhibition; AID 651718; purified bovine MsrA, absorbance read-out; inhibition, % at 15.5 µM; actives 0.75% (n = 360,000); in the data active means inhibition above about 4.5%;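 further: 0% = vehicle wells with enzyme and 100% = reference inhibitor wells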
EBNA-1 inhibitor: blocks EBNA-1 binding to DNA; actives 0.34% (n = 300,000); EBNA-1 DNA binding, fluorescence polarization; inhibition, % at 14.8 µM; AID 1950; in the data active means inhibition above about 28%
ZTA DNA inh: blocks Epstein-Barr virus ZTA, an EBNA-1 counter-screen | inhibition, % at 11 µM | actives 0.15% (n = 320,000) | ZTA-DNA binding, fluorescence polarization | P03206; in the data active means inhibition above about 33%
PP5 primary: inhibitors of human protein phosphatase 5 (PP5). purified PP5c, OMFP substrate fluorescence. inhibition, % at 6.7 µM. actives 0.18% (n = 320,000);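 active means inhibition above the campaign's mean inhibition across all tested compounds plus 3 SD, cut at about 9.5% in these data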;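 further: 0% = DMSO only and 100% = 100 µM cantharidin control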
Target sequence (P53041 whole entry, looked up): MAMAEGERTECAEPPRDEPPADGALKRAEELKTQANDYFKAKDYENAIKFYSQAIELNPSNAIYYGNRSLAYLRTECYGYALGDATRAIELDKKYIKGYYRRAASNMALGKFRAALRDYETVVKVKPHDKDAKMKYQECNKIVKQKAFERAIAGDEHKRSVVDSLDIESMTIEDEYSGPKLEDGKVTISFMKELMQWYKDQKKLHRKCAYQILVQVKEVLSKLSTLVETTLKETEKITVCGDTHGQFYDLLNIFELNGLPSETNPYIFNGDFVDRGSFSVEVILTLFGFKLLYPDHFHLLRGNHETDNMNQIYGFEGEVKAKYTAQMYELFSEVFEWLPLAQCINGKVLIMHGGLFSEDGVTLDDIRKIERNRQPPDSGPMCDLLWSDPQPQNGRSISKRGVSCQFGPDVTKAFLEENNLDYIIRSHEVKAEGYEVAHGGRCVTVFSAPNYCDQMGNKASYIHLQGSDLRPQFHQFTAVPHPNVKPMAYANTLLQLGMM
bovine MsrA act: activators of bovine methionine sulfoxide reductase A. purified bovine MsrA, absorbance read-out. activation, % at 10.6 µM. actives 0.3% (n = 360,000). AID 602163; in the data active means activation above about 7.5%;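 further: 0% = vehicle and 100% = reference activator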
MsrA act confirm: confirmation of bovine methionine sulfoxide reductase A activators. shares compounds with bovine MsrA act. purified bovine MsrA, absorbance read-out. activation, % at 10.6 µM. actives 12% (n = 1,000). AID 602270; in the data active means activation above about 4%;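 further: enzyme coupled to thioredoxin and thioredoxin reductase with NADPH; 0% = vehicle wells and 100% = reference activator wells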
* = called active by the depositor; . = no result shown.

SMILES | PP1 inh | MsrA inh | EBNA-1 inhibitor | ZTA DNA inh | PP5 primary | bovine MsrA act | MsrA act confirm
COc1cc(C(=O)NCc2ccccc2)cc(Br)c1OC | -3 | 0 | 4 | 4 | 4 | 10* | -1
O=C(O)c1cc(-c2ccco2)nn1-c1cccc(Cl)c1 | 12 | 1 | 7 | 10 | -3 | -4 | .
COc1cc(/C=N/NC(=O)c2cccc([N+](=O)[O-])c2)ccc1OCc1ccc(C)cc1 | 3 | -1 | -1 | 0 | -1 | 8.3* | -1
CCCCn1c(N)c(N(CC(C)C)C(=O)CCCn2c(=O)oc3ccccc32)c(=O)[nH]c1=O | -2 | 2 | 9 | 10 | -2 | -3 | .
CCN(CC)S(=O)(=O)c1ccc(C(=O)Nc2nnc(CSC)o2)cc1 | 8 | -1 | 20 | 7 | 0 | -11 | .
CCOC(=O)CSc1nnc(-c2nnc(SCC(=O)OCC)n2CC)n1CC | 6 | 0 | -6 | 7 | 1 | 7.7* | 0
O=C(COC(=O)Cc1ccsc1)Nc1ccccc1 | 1 | 1 | -10 | -6 | -1 | 25* | 2
CC(CN(C)Cc1ccccc1)OC(=O)c1cccs1 (configuration not stated) | -6 | 0 | -17 | 7 | 1 | 8.4* | -2
CCC(=O)Nc1c(C#N)c2nc3ccccc3nc2n1-c1ccc(C)cc1 | . | 2 | . | . | . | -6 | .
O=C(N1CCCCC1)N1CCN(C(c2ccccc2)c2ccccc2)CC1 | 1 | -1 | -15 | -15 | 3 | -10 | .
O=C(O)CCc1ccc(S(=O)(=O)N2CCOCC2)cc1 | -8 | 0 | 8 | 1 | -1 | 0 | .
Cc1cccc(C)c1NC(=O)N1CCC(n2c(=O)[nH]c3ccccc32)CC1 | -3 | -1 | -1 | 10 | 3 | 7.8* | -1
COC(=O)/C(C#N)=C/c1ccc(-c2ccc(S(N)(=O)=O)cc2)o1 | -2 | 3 | 8 | 4 | -1 | -4 | .
CC1(C)CNC(=O)c2sc(N3CCCCC3)nc2C1 | -5 | 0 | -3 | 0 | 0 | 8.0* | -2
COC(=O)CCCNC(=O)c1ccc2oc(CCCc3ccccc3)nc2c1 | -2 | 1 | 3 | -8 | -3 | 11* | -2
Cc1[nH]c2ccccc2c1CC(=O)O | -4 | 1 | 0 | -3 | -1 | 13* | -2
CCN(CC)S(=O)(=O)c1ccc(NC(=O)COC(=O)CNS(=O)(=O)/C=C/c2ccccc2)cc1 | 4 | 0 | -7 | -19 | 4 | -4 | .
CC1(C(=O)NS(=O)(=O)c2cccc(C#N)c2)CCN1C(=O)c1ccco1 (configuration not stated) | . | 1 | . | . | . | 7 | .
O=C(C[C@H]1C[C@@H]2c3cc(NS(=O)(=O)c4ccccc4)ccc3O[C@@H]2[C@H](CO)O1)N1CCOCC1 | . | 1 | . | . | . | 14* | -6
CCCCn1c(N)c(N(CC(C)C)C(=O)CSc2nnc(C)n2-c2ccccc2)c(=O)[nH]c1=O | . | 1 | . | . | . | -1 | .
CC1Cc2ccccc2N1C(=O)COC(=O)c1cccc(Br)c1 (configuration not stated) | 4 | 1 | . | 3 | 3 | 24* | -2
O=C(COC(=O)CCC(NC(=O)OCc1ccccc1)C(=O)OCC(=O)Nc1ccccc1)Nc1ccccc1 (configuration not stated) | 4 | -1 | 1 | -22 | 5 | -4 | .
O=C(NNC1=Nc2ccccc2SC1)c1ccc(F)cc1 | -4 | -2 | -5 | 2 | 1 | 7.7* | -2
Cn1ccc2ccc(C3=CC(=O)C[C@H](c4ccc(F)cc4)C3)cc21 | 3 | 1 | . | -17 | 3 | -3 | .
Cc1nnc(N/N=C/c2ccc([N+](=O)[O-])cc2)n1N | 1 | 2 | 6 | 2 | -2 | 21* | -3
SMILES | PP1 inh | MsrA inh | EBNA-1 inhibitor | ZTA DNA inh | PP5 primary | bovine MsrA act | MsrA act confirm
O=C(Nc1ccc(F)cc1)N1CCN(c2nc3ccccc3s2)CC1 | -2 | 0 | -8 | -2 | 1 | 8.0* | 1
CCC(=O)Nc1nc(CC(=O)Nc2ccccc2)cs1 | 1 | 0 | 2 | 13 | 0 | 9.4* | 0
O=C(CN1CCN(c2ccc(F)cc2)CC1)c1ccc(O)cc1O | -8 | 2 | -16 | -7 | 1 | -4 | .
Cc1onc(-c2ccccc2)c1C(=O)NNC(=S)NC(=O)/C=C/c1ccccc1 | 14 | 0 | 2 | 9 | 4 | -4 | .
Cc1ccc(C(=O)CCC(=O)OCC(=O)Nc2cc(S(=O)(=O)N(C)C)ccc2C)cc1 | . | 1 | . | . | . | -4 | .
CCCCN(C(=O)c1ccc(OC)c([N+](=O)[O-])c1)c1c(N)n(CCC)c(=O)[nH]c1=O | 1 | 2 | 0 | -9 | 3 | -1 | .
CN(Cc1ccccc1F)c1ncnc2sccc12 | -4 | 0 | -2 | -2 | 1 | 14* | 0
CN(Cc1ccccc1)C(=O)c1csc([C@@H]2C[C@H](O)[C@@H](CO)O2)n1 | . | 0 | . | . | . | 9.3* | -1
CCCCCc1c(-c2ccc(F)cc2F)ncn1CCc1ccccc1OC | . | 1 | . | . | . | -6 | .
Cc1cccc(NC(=O)c2ccccc2NC(=O)c2ccccc2)n1 | 4 | 1 | 13 | 1 | 2 | 18* | 1
O=C(/C=C(\Nc1cccc(F)c1)c1ccccc1)c1ccccc1 | . | 0 | . | . | . | . | .
Cn1cc(CCOCc2ccccn2)c2ccccc21 | . | -1 | . | . | . | . | .
CC(NC(=O)COC(=O)CCN1C(=O)C2CC=CCC2C1=O)c1ccc(Br)cc1 (configuration not stated) | -2 | 0 | . | -8 | 0 | -1 | .
Cc1nnc(NC(=O)c2nc(S(=O)(=O)Cc3ccccc3)ncc2Cl)s1 | -4 | -1 | -4 | -14 | -8 | 11* | 1
COc1ccccc1/C=N/NC(=O)c1ccc(NC(=O)c2cccc([N+](=O)[O-])c2)cc1 | -1 | . | -18 | 5 | 5 | . | .
Cc1cc(C(=O)N/N=C(\CCC(=O)O)c2cccs2)c2ccccc2n1 | -2 | 1 | 3 | 12 | -2 | -6 | .
Cc1ccc(NC(=O)CCC(=O)NNC(=O)NC23CC4CC(CC(C4)C2)C3)cc1C | 10 | 1 | -3 | 4 | 2 | 9.0* | 0
Cc1ccc(/C=N/Nc2nncn2N)cc1 | -2 | 0 | 0 | 1 | 1 | 8.5* | -1
O=C(CCSc1ccccn1)c1ccccc1 | -5 | 2 | -9 | -31 | 4 | 7.8* | -1
Cc1ccc(NC(=O)C(C)OC(=O)c2ccc(NC(=O)CC#N)cc2)cc1S(=O)(=O)N1CCOCC1 (configuration not stated) | 2 | -1 | 6 | -2 | -3 | 9.5* | -2
COC(=O)N/N=C/c1cc(N=Nc2ccccc2)ccc1O | -4 | 2 | -12 | -5 | 1 | -6 | .

High-throughput results as filed in PubChem BioAssay.
